Test results taken from ChEMBL document CHEMBL3433997, “St. Jude Leishmania screening dataset” (2016).

Assays:
Type in all cases: functional
[1] = target: Solute carrier family 2, facilitated glucose transporter member 1 (Homo sapiens) (UniProt P11166); assay: ST_JUDE_LEISH: Cytotoxicity at 2uM final concentration against transgenic Leishmania Mexicana promastigotes LmGLUT1 that are glucose transport deficient and complemented with the human glucose transporter GLUT1. Activity is measured by DNA content using SYBR green in vitro
Solute carrier family 2, facilitated glucose transporter member 1 (Homo sapiens), sequence (P11166 whole entry): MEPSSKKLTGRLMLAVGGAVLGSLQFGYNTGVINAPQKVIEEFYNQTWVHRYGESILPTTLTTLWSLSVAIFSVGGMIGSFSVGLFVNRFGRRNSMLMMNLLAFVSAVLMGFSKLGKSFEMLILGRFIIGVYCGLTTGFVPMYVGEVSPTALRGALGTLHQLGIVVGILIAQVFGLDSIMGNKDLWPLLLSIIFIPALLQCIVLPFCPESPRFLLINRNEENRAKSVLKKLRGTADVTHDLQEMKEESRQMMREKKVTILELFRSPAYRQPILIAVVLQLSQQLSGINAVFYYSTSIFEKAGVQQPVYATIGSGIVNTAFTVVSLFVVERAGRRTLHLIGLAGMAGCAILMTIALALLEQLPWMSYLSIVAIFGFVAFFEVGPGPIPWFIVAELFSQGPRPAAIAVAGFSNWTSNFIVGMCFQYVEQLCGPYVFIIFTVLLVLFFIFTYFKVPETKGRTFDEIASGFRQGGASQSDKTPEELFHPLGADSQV

[2] = target: Hexose transporter 1 (Plasmodium falciparum) (UniProt O97467); assay: ST_JUDE_LEISH: Cytotoxicity at 2uM final concentration against transgenic Leishmania Mexicana promastigotes LmPfHT that are glucose transport deficient and complemented with the Plasmodium falciparum hexose transporter. Activity is measured by DNA content using SYBR green in vitro
[3] = target: Glucose transporter (Leishmania mexicana) (UniProt O61059); assay: ST_JUDE_LEISH: Cytotoxicity at 2uM final concentration against transgenic Leishmania Mexicana promastigotes LmGT2 that are glucose transport deficient and complemented with the L. Mexicana glucose transporter 2. Activity is measured by DNA content using SYBR green in vitro

Structure (SMILES)	inhibition [1]	inhibition [2]	inhibition [3]
CC(C(=O)OCCOCn1cnc2c(=O)[nH]c(N)nc21)N(C)C(=O)OC(C)(C)C (configuration not stated)	-2.44%	-1.51%	-3.59%
COc1ccc(-c2nc3cc4ccccc4nc3[nH]2)c(OCC(O)CNC(C)C)c1 (configuration not stated)	-1.53%	1.33%	1.21%
O=C(C=Cc1ccc(Cl)c(Cl)c1)NCCCCCN1CCC(CCNS(=O)(=O)c2ccc(F)cc2)CC1	1.24%	0.05%	4.55%
CN1CCN(CCCN(Cc2cccc(-c3ccc(CNCc4ccc5c(c4)OCO5)cc3)c2)C(=O)CCC2CCCC2)CC1	51.2%	45.7%	34.4%
CC(C)c1ccc(CN(C)CCCCNC(=O)c2ccc(NC(=O)c3ccc(Cl)cc3)cc2)cc1	-0.05%	-0.96%	-1.07%
CC/N=C(/NCCCCCCN/C(=N/CC)NCc1ccccc1)NCc1ccccc1	0.49%	-0.55%	-2.09%
CCCCCCCN(Cc1ccc(OC(C)(C)C(=O)OCC)cc1)C(=O)Cc1ccc(F)cc1F	2.17%	1.8%	2.23%
Cc1cc(Nc2ccncc2)n2nc(C)c(-c3ccc(Cl)cc3)c2n1	11.6%	9.35%	8.71%
S=C(Nc1ccc(Cl)cc1)Nc1ccc(Nc2ccccc2)cc1	6.97%	5.37%	5%
CCC1N=C(N)N=C(N)N1OCc1cccc2ccccc12 (configuration not stated)	1.74%	0.62%	1.16%
Cc1c(OC(C)C)nc2ccccc2c1C(=O)N[C@H](c1cccc(F)c1)C1CC1	0.15%	-0.55%	-0.32%
CCc1ccc(O)c(-c2cc(C(=O)Nc3ccc(OC)c(Cl)c3)[nH]n2)c1	0.23%	0.3%	-7%
CCc1cn2c3c(cc(C(=O)N[C@@H](Cc4cccc(F)c4)[C@H](O)CNC4CCOCC4)cc13)N(C)S(=O)(=O)CC2	-0.16%	0.52%	1.47%
CCCc1cc(NCc2ccncc2)nc(Nc2ccc(F)cc2)n1	13.4%	8.66%	2.99%
